The results in this text go back to PubChem BioAssay AID1739 (National Center for Advancing Translational Sciences (NCATS), 2009).

The nature of this assay: Counterscreen Assay for Enhancers of SMN2 Splice Variant Expression: Modulation of SMN1 Expression. The source says:
NIH Chemical Genomics Center [NCGC] NIH Molecular Libraries Probe Production centers Network [MLPCN] MLPCN Grant: R03 MH084179-01 Assay Submitter (PI): Elliot Androphy NCGC Assay Overview: Spinal muscular atrophy (SMA) is caused by insufficient levels of the survival motor neuron protein SMN. The SMN locus on chromosome 5q13 contains two inverted copies of SMN called SMN1 and SMN2 which are 99% identical at the amino acid level. SMN1 is a fully functional protein and SMN2 skips exon 7 90% of the time. Skipping of exon 7 produces non-functional protein product. 10% of the SMN2 protein includes exon 7 and is fully functional. In the SMA disease state, mutations in the SMN1 locus are the cause of the disease state. Because only 10% of SMN2 is of the fully functional form, it is not sufficient to overcome the deficiency produced by the loss of the SMN1 product. A therapy that either increase the amount of SMN2 product made or to increase the inclusion of exon 7 has been proposed for the treatment of SMA. We have designed an assay to identify small molecules that can increase the amount of functional SMN2 product by appending a luciferase reporter gene after the native SMN2 gene, such that inclusion of exon 7 in the expressed product places the luciferase sequence in frame, thus generating functional luciferase enzyme. […]

Records with an inconclusive call do not appear. A call without a number means that no potency is given here. Calls of active or inactive are those of the source. The call rests on the fitted dose curve; in most records, active means well fitted inhibition curve with a large enough effect; inconclusive means small, poorly fitted or top-dose-only effect; inactive means flat fitted curve, though single readings scatter.

As to `CC[C@]1(O)CC(O[C@@H]2CC(N(C)C)C(O)C(C)O2)c2c(cc3c(c2O)C(=O)c2c(O)cccc2C3=O)C1C(=O)OC` (some centres not stated), the Potency was 1120 nM (active).

With `CCc1ccc2nc(N3CCC(C(=O)N4CCC5(CC4)OCCO5)CC3)sc2c1`, the Potency result is “inactive”.
